This is part of a sample that, as a whole, favours compounds with a hit. Of some 83,000 tested, about 20% had one in any assay.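 Cells were grown in 96-well plates and exposed to the test compound at a single concentration for 48 hours; results are reported as percent growth, with values below 10 considered active.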 The source made the active and inactive calls.
System: KM12 colon
Assay: NCI-60 one-dose screen, 48 h (100 = growth as untreated, 0 = no growth, -100 = all killed)
Details: 10 µM unless noted
Method: Growth inhibition of the KM12 human tumor cell line is measured as a screen for anti-cancer activity. Cells are grown in 96 well plates and exposed to the test compound for 48 hours. Compounds are tested at a single concentration, which is 10^-5 M for most compounds. The reported endpoint is percent growth (GI% or GIPRCNT), where numbers from 0 - 100% represent growth inhibition, and numbers from -100% - 0 represent cell death. For example, a value of 40 represents 60% growth inhibition. A value of 0 means no net growth occurred over the course of the experiment. A value of -40 indicates 40% of cells at the beginning of the experiment died by the end of the experiment. A value of -100 means all cells are dead at the end of the experiment.
NCI-60 Human Tumor Cell Lines Screen was performed using the standard one-dose NCI protocol, which is described in more detail at https://dtp.cancer.gov/discovery_development/nci-60/default.htm.
Compounds with GIPRCNT values below 10 were considered active. Activity score was based on GIPRCNT using the following formula: […]
Score is 0 for GIPRCNT values of 100 or above, 50 for GIPRCNT values of 0, and 100 for GIPRCNT values of -100.

Row | SMILES | growth
1 | Brc1ccc(SCN(CSc2ccc(Br)cc2)Cc2ccccc2)cc1 | 43.2% (inactive)
2 | COc1cc(-c2ccc3cc(OC)c(OC)c(OC)c3c2)cc(OC)c1OC | 37.5% (inactive)
3 | CCN(CC)CCCNc1ccc(C)c2sc3ccccc3c(=O)c12 | 33.2% (inactive)
4 | O=C(Nc1ccc(F)cc1)c1ccc(C(=O)Nc2ccc(F)cc2)cc1 | 108% (inactive)
5 | COC(=O)c1cc(-c2ccc(C)cc2)n(C(=O)CSc2nc3sc(C(N)=O)c(C)c3c(=O)n2Cc2ccccc2)n1 | 100% (inactive)
6 | COc1ccc(-n2c(SCc3cc(OC)c(OC)c(OC)c3)nc3ccc(C)cc3c2=O)c(OC)c1 | 18.1% (inactive)
7 | COC(=O)c1c2c(c(C)[n+]([O-])c1C)C(=O)C=C(NCc1ccc(Cl)cc1)C2=O | -4.32% (active)
8 | COc1ncnc2c1ncn2C/C(Br)=C(\Br)CCl | -5.61% (active)
9 | O=c1[nH]c(=S)c2c(n1CCCO)CCC2 | 105% (inactive)
10 | Cc1ccc(S(=O)(=O)N2CCc3ccc(O)c4c3C2Cc2ccc3c(c2-4)OCO3)cc1 (stereo not given) | 12.5% (inactive)
11 | CCN1CCN(c2nc3ccccc3c3c(=O)c4cc(F)ccc4sc23)CC1 | 48.5% (inactive)
12 | O=C(Nc1ccccc1)Oc1cccc2cccnc12 | 108% (inactive)
13 | COc1ccc(Nc2nc(NCCNc3ccnc4cc(Cl)ccc34)nc(N3CCOCC3)n2)cc1 | 51.5% (inactive)
14 | COc1ccc2nc(-n3nc(C)cc3C)c(-n3nc(C)cc3C)nc2c1 | 116% (inactive)
15 | Cc1nc2cc(Nc3nc(N4CCOCC4)nc(N4CCN(C)CC4)n3)ccc2n1Cc1ccccc1 | 115% (inactive)
16 | Cc1ccccc1-n1nnc(C(=O)Nc2nc(-c3ccccc3)c(-c3ccccc3)s2)c1C | 81.4% [50 µM] (inactive)
17 | COc1cc(-c2nc(Nc3nc4ccccc4[nH]3)nc(N)c2C#N)cc(OC)c1OC | 36.6% (inactive)
18 | CCOC(=O)n1cc(C2=C(c3cn(C)c4ccccc34)COC2=O)c2ccccc21 | 2.55% (active)
19 | O=C1C(Cl)=C(NCCCN2CCOCC2)C(=O)c2ccccc21 | 91.4% (inactive)
20 | NC(=O)c1nc2c([nH]c1=O)CCCC2 | 98.8% (inactive)

Row | SMILES | growth
21 | CC(=O)N(CC(O)CO)c1c(I)c(C(=O)NCCO)c(I)c(C(=O)NCC(O)CO)c1I (stereo not given) | 103% (inactive)
22 | Cc1nc2cc(Nc3nc(Nc4ccc(F)cc4)nc(-c4ccc(Cl)cc4)n3)ccc2n1Cc1ccccc1 | 37.2% (inactive)
23 | O=C1CN2CCC1C/C2=C\c1ccnc2c(Cl)cccc12 (stereo not given) | 101% (inactive)
24 | O=C(N/N=C(\CS(=O)(=O)c1ccccc1)c1cc2ccccc2oc1=O)c1ccccc1 | 108% (inactive)
25 | CN1CCC(OC2c3ccccc3CCc3ccccc32)CC1 | 102% (inactive)
26 | CCOC(=O)c1sc(NC(=O)CN2CCC(Cc3ccccc3)CC2)nc1C | 106% (inactive)
27 | COc1ccc(/C=N/OCC(O)CN2CCC(O)CC2)cc1OC1CCCC1 (stereo not given) | 109% (inactive)
28 | Cn1cc(C(=O)NCCC(=N)N)cc1NC(=O)CN=C(N)N | 104% (inactive)
29 | Cc1c(C(=O)Nc2nc(-c3ccccc3)cs2)nnn1-c1ccccc1Br | 36.3% [50 µM] (inactive)
30 | CCOC(=O)C1=C(C)N2C(=NC3=C(CCCC/C3=C\c3ccccc3)C2c2ccccc2)S1 (stereo not given) | 97.3% (inactive)
31 | COc1ccc(-c2c(-c3cc4c(c(OC)c3OC)OCO4)noc2N)cc1 | 18.9% (inactive)
32 | O=C(O)C[C@H](O)C[C@H](O)/C=C/c1c(C2CC2)nc2ccccc2c1-c1ccc(F)cc1 | 102% (inactive)
33 | Cc1cc(=O)[nH]n1-c1cc(Cl)ccc1N | 119% (inactive)
34 | Cc1ccc(N=c2nc3sc4c(C)ccc(C)c4n3c(N)c2C#N)cc1 | 97.7% (inactive)
35 | CC(=O)OC[C@]1(C)C=C2C(=O)[C@](C)(O)C3(CC3)C(C)=C2[C@H]1OC(C)=O | 78.4% (inactive)
36 | O=c1nc(NO)[nH]c(=O)n1Cc1ccc(F)cc1 | 109% (inactive)
37 | Nc1nc(N)c(N=Nc2c(Br)cc(S(N)(=O)=O)cc2Br)c(N)n1 | 61.3% (inactive)
38 | Cc1oc2c(c1C(=O)N1CC[C@@H](N)C1)C(=O)c1c(c(O)c3ccccc3c1O)C2=O | 15.7% (inactive)
39 | O=C1c2ccccc2-c2nnc(-c3ccc(Br)cc3)cc21 | 64% (inactive)
40 | COc1cccc(OC)c1OC(=O)c1ccccc1 | 109% (inactive)

From PubChem BioAssay (NCI)
